Records with an inconclusive call do not appear. Calls of active or inactive are those of the source. Unless noted, no cut-off is given here; in the data, nearly all actives have AC50 up to about 30 µM.
Experiment: growth inhibition of DIPG glioma cells, dose response, cell-based, SU-DIPG-IV, MIPE4.0, CellTiter-Glo, qHTS (AID 1347063);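 note: compound exposure lasted 48 hours before the viability readout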
Settings: SU-DIPG-IV viability, CellTiter-Glo ATP luminescence

Compound	outcome	AC50
O=C(/C=C/c1c(C(=O)O)[nH]c2cc(Cl)cc(Cl)c12)Nc1ccccc1	inactive	–
C[C@H](NC(=O)c1sccc1OCc1ccc(Cl)cc1)c1ccccc1	–	18.7 µM (active)
N#CC(=C(/N)Sc1ccccc1N)/C(C#N)=C(\N)Sc1ccccc1N	–	8.33 µM (active)
C[C@@H](N)C1CCC(C(=O)Nc2ccncc2)CC1 (some centres undefined)	inactive	–
Cc1cccc(C#Cc2ccccc2)n1	inactive	–
Nc1ncnc2c1ncn2[C@@H]1O[C@H](CO)C[C@H]1O	inactive	–
COc1ccc(Nc2nccc(NCCO)n2)cc1	inactive	–
CC(C)(C)/[N+]([O-])=C/c1ccc(S(=O)(=O)O)cc1S(=O)(=O)O	inactive	–
CCOC(=O)C(C)Oc1cccc2c(=O)n(CC(=O)Nc3ccc4c(c3)OCCO4)ccc12 (centres undefined)	inactive	–
CC(C)C[C@@H](C(=O)N[C@H](C(=O)OC1CCCC1)c1ccccc1)[C@H](O)C(=O)NO	–	16.6 µM (active)
Clc1ccc(-c2nc3sccn3c2/C=N/OCc2ccc(Cl)c(Cl)c2)cc1	inactive	–
O=c1cc(N2CCOCC2)oc2c(-c3ccccc3)cccc12	–	2.64 µM (active)
O=S(=O)(NCCNC/C=C/c1ccc(Br)cc1)c1cccc2cnccc12	–	16.6 µM (active)
Oc1ccc(-c2nc(-c3ccc(F)cc3)c(-c3ccncc3)[nH]2)cc1	–	23.5 µM (active)
O=C(c1ccc(Nc2nccc(-c3cc4ccccc4s3)n2)cc1)N1CCC(N2CCCC2)CC1	–	8.33 µM (active)
Cc1ccc(NC(=O)c2cccc(N(C)C)c2)cc1NC(=O)c1ccc(O)cc1	–	0.935 µM (active)
O=C(O)Cc1cccc(OCCCN(Cc2cccc(C(F)(F)F)c2Cl)CC(c2ccccc2)c2ccccc2)c1	–	20.9 µM (active)

Experiment: growth inhibition of DIPG glioma cells, dose response, cell-based, SU-DIPG-XIII, MIPE5.0, CellTiter-Glo, qHTS (AID 1347064; cut-off not given, nearly all actives have AC50 up to about 23 µM;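 for AC50: cells exposed to compound for 48 hours before the viability read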)
Settings: SU-DIPG-XIII viability, CellTiter-Glo ATP luminescence

Compound	AC50	outcome
C[C@H](NC(=O)c1sccc1OCc1ccc(Cl)cc1)c1ccccc1	11.8 µM (active)	–
CNC(=O)[C@H]1O[C@@H](n2cnc3c(NCc4cccc(I)c4)nc(Cl)nc32)[C@H](O)[C@@H]1O	16.6 µM (active)	–
COc1cc(SC)ccc1C(=O)N1CCC(Cc2ccccc2)CC1	–	inactive
Oc1cc(O)cc(/C=C/c2ccc(O)c(O)c2)c1	20.9 µM (active)	–
FC(F)(F)c1ccc(/C=C/c2nc(COc3ccc(CCCCn4ccnn4)cc3)co2)cc1	–	inactive
C[C@@H](N)C1CCC(C(=O)Nc2ccncc2)CC1 (some centres undefined)	–	inactive
NC(=O)c1ccc(-c2nc(-c3ccc4c(c3)OCCO4)c(-c3ccccn3)[nH]2)cc1	13.2 µM (active)	–
CC(C)N(CCC(=O)c1ccc2ccccc2c1)Cc1ccccc1	7.42 µM (active)	–
COc1ccc(Nc2nccc(NCCO)n2)cc1	–	inactive
Cc1ccccc1C(=O)c1ccc(Nc2ccc(Br)cc2N)cc1Cl	20.9 µM (active)	–
CCOC(=O)C(C)Oc1cccc2c(=O)n(CC(=O)Nc3ccc4c(c3)OCCO4)ccc12 (centres undefined)	20.9 µM (active)	–
O=c1ncccn1[C@@H]1O[C@H](CO)[C@@H](O)[C@H]1O	–	inactive
Clc1ccc(-c2nc3sccn3c2/C=N/OCc2ccc(Cl)c(Cl)c2)cc1	20.9 µM (active)	–
O=c1cc(N2CCOCC2)oc2c(-c3ccccc3)cccc12	–	inactive
O=C(c1ccc(Nc2nccc(-c3cc4ccccc4s3)n2)cc1)N1CCC(N2CCCC2)CC1	8.33 µM (active)	–
C[C@H](NC(=O)Cc1cc(F)cc(F)c1)C(=O)N[C@H](C(=O)OC(C)(C)C)c1ccccc1	–	inactive

Experiment: viability loss in pontine glioma line – cell-based, SU-DIPG-XXV, MIPE5.0, CellTiter-Glo, qHTS, dose response (AID 1347065; cut-off not given, nearly all actives have AC50 up to about 26 µM;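 note: cells exposed to compound for 48 hours before ATP readout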)
Settings: CellTiter-Glo ATP luminescence

Compound	AC50	outcome
C[C@H](NC(=O)c1sccc1OCc1ccc(Cl)cc1)c1ccccc1	16.6 µM (active)	–
COc1cc(SC)ccc1C(=O)N1CCC(Cc2ccccc2)CC1	–	inactive
N#C/C(=C(/N)Sc1ccc(N)cc1)c1ccccc1C(F)(F)F	–	inactive
C[C@@H](N)C1CCC(C(=O)Nc2ccncc2)CC1 (some centres undefined)	–	inactive
Nc1nccc(-c2ccc3noc(-c4ccc(Cl)cc4)c3c2)n1	20.9 µM (active)	–
CC(C)N(CCC(=O)c1ccc2ccccc2c1)Cc1ccccc1	6.61 µM (active)	–
COc1ccc(Nc2nccc(NCCO)n2)cc1	–	inactive
COc1cc2c(cc1O)CC[C@@H]1[C@@H]2CC[C@]2(C)[C@@H](O)CC[C@@H]12	1.48 µM (active)	–
Cc1ccccc1C(=O)c1ccc(Nc2ccc(Br)cc2N)cc1Cl	18.6 µM (active)	–
O=c1ncccn1[C@@H]1O[C@H](CO)[C@@H](O)[C@H]1O	–	inactive
Clc1ccc(-c2nc3sccn3c2/C=N/OCc2ccc(Cl)c(Cl)c2)cc1	23.5 µM (active)	–
O=S(=O)(NCCNC/C=C/c1ccc(Br)cc1)c1cccc2cnccc12	23.5 µM (active)	–
Oc1ccc(Nc2nc(-c3ccc(Cl)cc3)cs2)cc1	5.9 µM (active)	–
CCCC[C@@H](C=O)NC(=O)[C@H](CC(C)C)NC(=O)OCc1ccccc1	–	inactive
O=C(c1ccc(Nc2nccc(-c3cc4ccccc4s3)n2)cc1)N1CCC(N2CCCC2)CC1	7.42 µM (active)	–
O=C(O)Cc1cccc(OCCCN(Cc2cccc(C(F)(F)F)c2Cl)CC(c2ccccc2)c2ccccc2)c1	20.9 µM (active)	–
